The full list was thinned out, with hits kept by preference.
Autofluor counter – compound fluorescence in toxin protease inhibitor counterscreen; compound autofluorescence counterscreen, microsphere flow cytometry; hits give high values; fluorescence intensity (no concentration beside the values); 3.1% of 360,000 active; AID 624483; in the data active means fluorescence intensity above about 16000; inconclusive means no clear call, values can overlap the other calls
TcdB GH inh – blocks C. difficile toxin B glycohydrolase activity; TcdB glycohydrolase enzymatic assay, plate reader; inhibition, % at 9.99 µM; 0.24% of 350,000 active; AID 652162; P18177; in the data active means inhibition above about 10%
BoNT-A LC inh2 – blocks Botulinum neurotoxin A light chain protease. AID 588499. inhibition, % at 10 µM. multiplex microsphere protease substrate cleavage, flow cytometry. 0.17% of 360,000 active; further: plate controls were buffer without enzyme for full effect and enzyme alone for no effect
BoNT-F LC inh – BoNT F light chain protease inhibition | AID 588497 | Multiplex microsphere protease cleavage assay, flow cytometry | 0.22% of 360,000 active | inhibition, % at 10 µM; in the data active means inhibition above about 35%, passing the limit was not always enough; inconclusive means no clear call, values can overlap the other calls; further: plate controls were buffer without enzyme for full effect and enzyme alone for no effect
Anthrax LF prot – inhibitors of Bacillus anthracis lethal factor protease | P15917 | multiplex microsphere protease cleavage assay, LF | inhibition, % at 10 µM | 0.12% of 360,000 active; further: plate controls were buffer without enzyme for full effect and enzyme alone for no effect
The depositor's hits bear a star; ? = inconclusive; . = no result given; ! = a repeat was not active. Unless noted, no stated cut-off is given here; in the data, active means inhibition above about 30%; inconclusive means no clear call, values can overlap the other calls; inactive means below that.

SMILES	Autofluor counter	TcdB GH inh	BoNT-A LC inh2	BoNT-F LC inh	Anthrax LF prot
COc1cccc(-c2ccc([C@H]3[C@H](CO)N4C(=O)CN(C(=O)CN5CCOCC5)C[C@@H]34)cc2)c1	.	0.2	.	.	.
Cc1ccc(S(N)(=O)=O)c(C)c1N1CCCC1=O	3405	1.4	-0.9	4.1	8.0
CCC(=O)Nc1ccc2c(c1)OC[C@H](C)N(C(=O)NC(C)C)C[C@H](C)[C@H](OC)CN(C)C2=O	.	12.8*	.	.	.
C[C@@H]1CN([C@@H](C)CO)C(=O)c2cc(C#CCN(C)C)cnc2O[C@@H]1CN(C)C(=O)Cc1ccccc1	.	0.8	.	.	.
COC(=O)c1nn(-c2ccc(OC)cc2)c(=O)cc1Oc1ccccc1	21753*	.	1.7	3.0	-1.0
COc1nc(-c2ccccc2)ccc1-c1noc(-c2cccnc2)n1	23960*	.	-2.5	-5.4	-1.5
CN1CCN(Cc2c(C#N)c3ccccc3n2C)CC1	19926*	.	?	0.5	-1.3
COCCOC1CCN(C(=O)c2cc(COc3ccc(-n4cncn4)cc3)on2)CC1	5450	1.1	-0.3	-1.5	2.7
COc1ccc(NC(=O)N(C)C[C@H]2Oc3ncc(C#CCC(C)C)cc3C(=O)N([C@H](C)CO)C[C@@H]2C)cc1	.	-0.3	.	.	.
CCCC#Cc1ccc([C@@H]2[C@H](CO)N3C(=O)CN(S(=O)(=O)Cc4ccccc4)C[C@@H]23)cc1	.	0.7	.	.	.
O=C(C[C@H]1C[C@@H]2c3cc(NC(=O)c4ccc5c(c4)OCO5)ccc3O[C@@H]2[C@H](CO)O1)NC1CCCCC1	.	-0.2	.	.	.
Nc1ccc2c(c1)Nc1ccccc1CC2	5372	14.7*	-0.8	-13.0	-1.7
CC(=O)N1C[C@@H]2[C@H](c3ccccc31)[C@@H](CO)N2C(=O)Nc1ccc(F)cc1	.	0.3	.	.	.
Cc1oc(-c2cccc(Cl)c2)nc1CN1CCC(C(=O)N2CCN(c3ccccn3)CC2)CC1	6634	.	-0.9	-1.3	-6.1
C=C(C)CSc1nc2sc3c(c2c(=O)n1C1CCCCC1)CCN(C)C3	7245	0.3	32.6*	-3.7	13.4
O=C(c1ccc(Br)o1)N(Cc1ccccc1)Cc1ccccc1	3900	-0.2	-0.6	-5.5	-1.0
O=C(NC1CCCC1)C1CC(c2ccc(F)cc2)=NO1 (stereo unspecified)	23071*	.	-1.2	-5.0	0.3
CCS(=O)(=O)Nc1ccc2c(c1)C(=O)N(C)[C@H]1CC[C@@H](CC(=O)N3CCOCC3)O[C@H]1CO2	.	0.8	.	.	.
CO[C@H](CN(C)S(=O)(=O)c1ccc(C)cc1)[C@@H](C)CN([C@@H](C)CO)S(=O)(=O)c1cccc(Cl)c1	.	-0.2	.	.	.
C[C@@H]1CN([C@@H](C)CO)C(=O)c2cc(NS(=O)(=O)c3ccc(F)cc3)ccc2O[C@H]1CN(C)Cc1ccncc1	.	-4.1	.	.	.
CN(C)CC(=O)N1CCCCN2[C@H](CO)[C@H](c3ccc(/C=C/c4ccccc4)cc3)[C@@H]2C1	.	1.4	.	.	.
Cc1csc(Sc2ccc([N+](=O)[O-])cc2C(=O)OCC(=O)NC2CCCC(C)C2C)n1 (stereo unspecified)	16483*	.	0.5	-0.2	-0.4
O=C(NCc1ccco1)c1cc(-c2ccc(Cl)cc2)on1	22771*	.	0.8	1.2	-1.3
CCC(=O)Nc1ccc2c(c1)OC[C@@H](C)N(C(=O)NC(C)C)C[C@H](C)[C@@H](OC)CN(C)C2=O	.	8.8	.	.	.
COc1ccccc1Oc1cn[nH]c1-c1ccc(O)cc1O	3174	19.3*	-5.1	-9.1	3.0
SMILES	Autofluor counter	TcdB GH inh	BoNT-A LC inh2	BoNT-F LC inh	Anthrax LF prot
O=S(=O)(NCCOc1ccccc1)c1ccc2ccccc2c1	19154*	.	?	3.3	1.7
CN1C(=O)c2cc(NC(=O)C3CCCC3)ccc2OC[C@@H]2O[C@H](CC(=O)NCc3ccccc3F)CC[C@H]21	.	-0.2	.	.	.
O=C1N(Cc2ccccc2F)c2ccccc2C12OCCCO2	20831*	.	-0.1	-2.8	-0.9
CN(C)S(=O)(=O)c1cccc(NC(=S)Nc2cc(Cl)cc(Cl)c2)c1	23036*	.	?	-2.1	-0.8
CCOc1cc(-c2nc(-c3ccc(C)nc3OC)no2)cc(OCC)c1OCC	5845	.	-0.4	-2.7	-6.8
O=C(Nc1ccc(OCC(=O)N2CCOCC2)cc1)c1ccccc1Cl	6435	-3.8	-1.9	-6.3	3.8
O=C(NCc1ccco1)c1cc(-c2ccc3c(c2)OCO3)on1	17176*	.	-4.3	-6.5	-2.9
CCC(=O)Nc1ccc2c(c1)C(=O)N(C)[C@@H]1CC[C@H](CC(=O)NCc3ccccc3Cl)O[C@@H]1CO2	.	0.1	.	.	.
CCN(CC)S(=O)(=O)c1cccc(-c2nnc(SCC(=O)NC3CCCCCC3)n2N)c1	22076*	.	1.7	2.2	-3.1
Cc1ccc(NC(=S)NC(=O)c2c(-c3ccccc3Cl)noc2C)cc1	22637*	.	?	-1.4	-0.2
O=C(CN1CCc2ccccc2C1)NCc1ccco1	19256*	.	3.1	2.8	-8.0

Screening results: PubChem BioAssay, several laboratories
